# Assay results: PubChem BioAssay (Tox21)
# “And” between values parts separate entries of the source, which are not always exact repeats. Equal entries are not always repeated. Results filed as inconclusive are left out. Where a call stands in place of a potency, no number is given. Values without a mark were called inactive. The source made the active and inactive calls. Calls come from the whole dose curve; as a rule, active = well fitted curve in the direction sought with a large enough effect in the repeat runs; inconclusive = weak or mixed curves; inactive = no such curve, though single readings can be large; an effect the other way counts as inactive or inconclusive.
# Molecular target: Cytochrome P450 1A2 (Homo sapiens) (UniProt P05177)
# Sequence (P05177 whole entry, looked up): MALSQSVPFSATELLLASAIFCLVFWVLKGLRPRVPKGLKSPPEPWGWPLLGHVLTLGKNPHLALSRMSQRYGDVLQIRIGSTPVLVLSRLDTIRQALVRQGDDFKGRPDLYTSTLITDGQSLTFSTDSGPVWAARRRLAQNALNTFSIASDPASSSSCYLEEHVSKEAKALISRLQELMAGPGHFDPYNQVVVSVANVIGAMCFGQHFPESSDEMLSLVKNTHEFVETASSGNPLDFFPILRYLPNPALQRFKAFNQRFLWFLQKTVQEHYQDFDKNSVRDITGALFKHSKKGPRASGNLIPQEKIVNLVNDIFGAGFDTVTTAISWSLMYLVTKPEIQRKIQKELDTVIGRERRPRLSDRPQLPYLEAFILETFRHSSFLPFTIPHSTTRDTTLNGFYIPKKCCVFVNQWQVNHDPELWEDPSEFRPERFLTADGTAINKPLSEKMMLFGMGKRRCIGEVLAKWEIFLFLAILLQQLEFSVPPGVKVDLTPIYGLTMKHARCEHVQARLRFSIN
# Assay: Cytochrome P450 Family 1 Subfamily A Member 2 (CYP1A2) small molecule antagonists: luciferase reporter qHTS assay (AID 1671199)
# Details: P450-Glo CYP1A2 enzyme, luciferin luminescence, 1 h; series mostly up to 53 µM
# Outline: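 P450-Glo CYP1A2 enzyme–proluciferin substrate mix with compound 10 min at room temperature, then NADPH regeneration 1 h at room temperature. Luciferin detection reagent added, luminescence read after 20 min; furafylline positive control.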
# Note: nearly all actives have a fitted effect of over 50% in size.
# Potency is the fitted concentration of half-maximal effect.
row,SMILES,Potency
1,CC(=O)c1ccccc1O,inactive
2,O=Cc1cccc([N+](=O)[O-])c1,39.7 µM (active)
3,COc1ccc2c(c1)c(CC(=O)OCC(=O)O)c(C)n2C(=O)c1ccc(Cl)cc1,inactive
4,CCCCCCCCS(=O)(=O)Cl,inactive
5,Nc1c2c(nc3ccccc13)CCCC2O (stereo not given),15.5 µM (active)
6,COC(=O)c1c(Cl)c(Cl)c(C(=O)OC)c(Cl)c1Cl,317 nM (active) and 154 nM (active)
7,CCCN(CCC)CCc1cccc2c1CC(=O)N2,inactive
8,C[C@H](NC(CCc1ccccc1)C(=O)O)C(=O)N1CCC[C@H]1C(=O)O (stereo not given in full),inactive
9,NC(=O)c1ccc([N+](=O)[O-])cc1,39.8 µM (active)
10,CCc1ccc(O)c(OC)c1,31.7 µM (active)
11,CS(=O)(=O)O,31.9 µM (active)
12,COC(=O)NN,inactive
13,Nc1c[n+](N2CCOCC2)no1,inactive
14,CC(=O)OCC(=O)[C@@]1(O)CC[C@H]2[C@@H]3CCC4=CC(=O)CC[C@]4(C)[C@H]3C(=O)C[C@@]21C,inactive
15,OC1CCCCC1c1ccccc1 (stereo not given),inactive
16,C=COCC1CCC(CO)CC1 (stereo not given),inactive
17,C=C1CC[C@H]2C[C@@H]1C2(C)C,inactive
18,CC(=O)Nc1ccc(S(N)(=O)=O)cc1,inactive
19,N=C(N)c1ccc(OCCCOc2ccc(C(=N)N)cc2)cc1,inactive
20,O=C(O)c1ccccc1OP(=O)(O)O,27.5 µM (active)

# Molecular target: Voltage-gated inwardly rectifying potassium channel KCNH2 (Homo sapiens) (UniProt Q12809)
# Sequence (Q12809 whole entry, looked up): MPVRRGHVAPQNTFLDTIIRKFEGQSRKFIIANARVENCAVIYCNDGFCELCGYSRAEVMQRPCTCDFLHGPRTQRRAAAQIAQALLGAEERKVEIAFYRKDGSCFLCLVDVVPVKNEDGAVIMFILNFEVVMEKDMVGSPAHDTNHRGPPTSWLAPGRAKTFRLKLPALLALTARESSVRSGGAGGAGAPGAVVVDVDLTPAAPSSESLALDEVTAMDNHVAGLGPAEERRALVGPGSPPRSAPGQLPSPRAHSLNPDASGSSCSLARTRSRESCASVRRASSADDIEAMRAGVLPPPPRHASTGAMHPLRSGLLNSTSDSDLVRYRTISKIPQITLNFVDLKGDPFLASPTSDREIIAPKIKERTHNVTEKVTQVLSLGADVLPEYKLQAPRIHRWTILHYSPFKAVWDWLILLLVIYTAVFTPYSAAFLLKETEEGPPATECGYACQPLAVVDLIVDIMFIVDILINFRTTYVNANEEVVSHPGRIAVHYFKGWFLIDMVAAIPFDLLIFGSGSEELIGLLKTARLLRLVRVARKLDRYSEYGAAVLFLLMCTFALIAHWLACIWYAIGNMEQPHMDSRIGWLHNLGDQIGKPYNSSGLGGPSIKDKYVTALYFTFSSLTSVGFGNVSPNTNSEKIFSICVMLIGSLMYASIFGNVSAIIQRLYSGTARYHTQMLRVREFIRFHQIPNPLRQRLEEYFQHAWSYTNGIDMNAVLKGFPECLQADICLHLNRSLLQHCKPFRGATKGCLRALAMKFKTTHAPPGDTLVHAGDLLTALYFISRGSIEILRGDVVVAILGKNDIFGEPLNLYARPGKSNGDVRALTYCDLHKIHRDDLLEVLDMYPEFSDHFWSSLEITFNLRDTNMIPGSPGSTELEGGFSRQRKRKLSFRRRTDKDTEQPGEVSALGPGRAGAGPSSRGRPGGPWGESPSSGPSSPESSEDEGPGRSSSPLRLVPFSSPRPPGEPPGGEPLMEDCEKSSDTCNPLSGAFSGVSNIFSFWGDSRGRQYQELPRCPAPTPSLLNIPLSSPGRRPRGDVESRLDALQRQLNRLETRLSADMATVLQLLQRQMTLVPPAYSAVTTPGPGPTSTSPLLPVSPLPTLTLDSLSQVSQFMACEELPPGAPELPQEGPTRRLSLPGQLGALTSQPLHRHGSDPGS
# Assay: Human Ether-a-go-go-Related Gene (hERG) channel small molecule antagonists: fluorescence cell-based qHTS assay (AID 1671200);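 for activity change, negative = inhibition: hERG-expressing U2OS cells given a thallium stimulus after FluxOR II dye loading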
# Details: hERG-U2OS cells, FluxOR thallium flux fluorescence; series mostly up to 76.8 µM
# Outline: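 Kinetic two-minute fluorescence traces, sampled at 1 s, were collected following thallium stimulus of U2OS cells (1000 per well) that had been cultured overnight at 37 C and loaded with FluxOR II.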
SMILES,Potency,"activity change, negative = inhibition"
CCO[Si](CCC1CCC2OC2C1)(OCC)OCC (stereo not given),inactive,–
CC(=O)c1ccccc1O,inactive,–
O=Cc1cccc([N+](=O)[O-])c1,inactive,–
COc1ccc2c(c1)c(CC(=O)OCC(=O)O)c(C)n2C(=O)c1ccc(Cl)cc1,inactive,–
CCCCCCCCS(=O)(=O)Cl,inactive,–
Cc1c(O)cccc1O,inactive,–
Nc1c2c(nc3ccccc13)CCCC2O (stereo not given),inactive,–
CC/C=C\CC/C=C/C(OCC)OCC,inactive,–
CC(=O)CC(C)(C)C1CCCCC1,inactive,–
NC(=O)c1ccc([N+](=O)[O-])cc1,inactive,–
C=CCCCCCCCCC=O,inactive,–
COC(=O)c1cc(C(=O)OC)cc(S(=O)(=O)O)c1,inactive,–
CCc1ccc(O)c(OC)c1,inactive,–
CO[C@]12C[C@@H](COC(=O)c3cncc(Br)c3)CN(C)[C@@H]1Cc1cn(C)c3cccc2c13,1.07 µM (active),–
CS(=O)(=O)O,inactive,–
COC(=O)NN,inactive,–

SMILES,Potency,"activity change, negative = inhibition"
Nc1c[n+](N2CCOCC2)no1,inactive,–
CC(=O)OCC(=O)[C@@]1(O)CC[C@H]2[C@@H]3CCC4=CC(=O)CC[C@]4(C)[C@H]3C(=O)C[C@@]21C,inactive,–
CCCCCCCCCCCCCC=O,–,-8.57% [at 6.97 µM]
OC1CCCCC1c1ccccc1 (stereo not given),inactive,–
O=C(O)CCCl,inactive,–
C/C=C(\C)C#N,inactive,–
CC(C)(O)C(=O)c1ccccc1,inactive,–
C=COCC1CCC(CO)CC1 (stereo not given),inactive,–
C=C1CC[C@H]2C[C@@H]1C2(C)C,inactive,–
OCCOc1ccc(OCCO)cc1,inactive,–
COC(=O)CCSCCC(=O)OC,inactive,–
O=[N+]([O-])c1ccc(F)cc1F,inactive,–
CC(=O)Nc1ccc(S(N)(=O)=O)cc1,inactive,–
N=C(N)c1ccc(OCCCOc2ccc(C(=N)N)cc2)cc1,inactive,–
O=C(O)c1ccccc1OP(=O)(O)O,inactive,–
CN1N=C(C(N)=O)CCC1=O,inactive,–

# Molecular target: Cytochrome P450 3A4 (Homo sapiens) (UniProt P08684)
# Sequence (P08684 whole entry, looked up): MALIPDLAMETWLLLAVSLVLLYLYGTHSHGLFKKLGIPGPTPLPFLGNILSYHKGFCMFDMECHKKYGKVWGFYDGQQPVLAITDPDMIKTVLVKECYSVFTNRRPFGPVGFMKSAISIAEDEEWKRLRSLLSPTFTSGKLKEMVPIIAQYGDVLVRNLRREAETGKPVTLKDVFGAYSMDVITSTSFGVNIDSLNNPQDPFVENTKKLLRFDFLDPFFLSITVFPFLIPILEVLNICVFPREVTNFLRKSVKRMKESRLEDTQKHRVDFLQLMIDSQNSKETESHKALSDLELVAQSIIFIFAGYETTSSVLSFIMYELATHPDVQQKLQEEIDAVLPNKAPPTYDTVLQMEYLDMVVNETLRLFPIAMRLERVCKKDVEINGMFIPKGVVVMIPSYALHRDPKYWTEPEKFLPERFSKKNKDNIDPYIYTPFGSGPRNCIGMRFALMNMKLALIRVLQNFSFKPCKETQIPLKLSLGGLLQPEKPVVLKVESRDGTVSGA
# Assay: Cytochrome P450 Family 3 Subfamily A Member 4 (CYP3A4) small molecule antagonists: luciferase reporter qHTS assay (AID 1671201)
# Details: P450-Glo CYP3A4 enzyme, luciferin luminescence, 1 h; series mostly up to 115 µM
# Outline: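 Proluciferin-to-luciferin conversion by CYP3A4, NADPH-regenerated, 1 h RT; luminescence read as RLU. Ketoconazole as control.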
SMILES,Potency,"activity change, negative = inhibition"
CCO[Si](CCC1CCC2OC2C1)(OCC)OCC (stereo not given),inactive,–
CC(=O)c1ccccc1O,inactive,–
O=Cc1cccc([N+](=O)[O-])c1,inactive,–
COc1ccc2c(c1)c(CC(=O)OCC(=O)O)c(C)n2C(=O)c1ccc(Cl)cc1,inactive,–
CCCCCCCCS(=O)(=O)Cl,inactive,–
Cc1c(O)cccc1O,32.5 µM (active),–
Nc1c2c(nc3ccccc13)CCCC2O (stereo not given),inactive,–
COC(=O)c1c(Cl)c(Cl)c(C(=O)OC)c(Cl)c1Cl,inactive,–
CC/C=C\CC/C=C/C(OCC)OCC,31.7 µM (active),–
CCCN(CCC)CCc1cccc2c1CC(=O)N2,inactive,–
C[C@H](NC(CCc1ccccc1)C(=O)O)C(=O)N1CCC[C@H]1C(=O)O (stereo not given in full),inactive,–
CC(=O)CC(C)(C)C1CCCCC1,inactive,–
NC(=O)c1ccc([N+](=O)[O-])cc1,inactive,–
COC(=O)c1cc(C(=O)OC)cc(S(=O)(=O)O)c1,inactive,–
CCc1ccc(O)c(OC)c1,inactive,–
CS(=O)(=O)O,inactive,–
COC(=O)NN,inactive,–

SMILES,Potency,"activity change, negative = inhibition"
Nc1c[n+](N2CCOCC2)no1,inactive,–
CC(=O)OCC(=O)[C@@]1(O)CC[C@H]2[C@@H]3CCC4=CC(=O)CC[C@]4(C)[C@H]3C(=O)C[C@@]21C,inactive,–
CCCCCCCCCCCCCC=O,–,-19.9% [at 10.5 µM]
OC1CCCCC1c1ccccc1 (stereo not given),inactive,–
O=C(O)CCCl,inactive,–
C/C=C(\C)C#N,inactive,–
CC(C)(O)C(=O)c1ccccc1,inactive,–
C=COCC1CCC(CO)CC1 (stereo not given),inactive,–
C=C1CC[C@H]2C[C@@H]1C2(C)C,inactive,–
OCCOc1ccc(OCCO)cc1,inactive,–
COC(=O)CCSCCC(=O)OC,inactive,–
O=[N+]([O-])c1ccc(F)cc1F,inactive,–
CC(=O)Nc1ccc(S(N)(=O)=O)cc1,inactive,–
N=C(N)c1ccc(OCCCOc2ccc(C(=N)N)cc2)cc1,inactive,–
O=C(O)c1ccccc1OP(=O)(O)O,inactive,–
CN1N=C(C(N)=O)CCC1=O,inactive,–
